Screening results deposited in PubChem by National Center for Advancing Translational Sciences (NCATS).
Tb PYK inh: qHTS of Trypanosoma Brucei Inhibitors | pyruvate kinase (Trypanosoma brucei), Q57TT1 | 410,000 tested, 0.12% active | Potency, µM (titrated, usually from 76.8 µM), for inactives: at the highest dose activity, negative = inhibition, usual class: inhibitors | TbPYK enzyme, Kinase-Glo Plus ATP luminescence, 45 min; also: potency is read from the fitted curve at half-maximal effect; % is scaled to controls: 0 for no effect and ±100 for the full control effect; nearly all actives have a fitted effect of over 50% in size
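Luminescence from Kinase-Glo Plus, added after a 45-minute room-temperature reaction, served as the end-point read-out. The enzyme and substrate were preincubated with compound before ADP (130 uM final) initiated turnover. Concentration-effect curves came from normalized qHTS data.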
Shiga inhibitor: A qHTS for Small Molecule Inhibitors of Shiga Toxin. inhibition, % at 38.7 µM. AID 2315, 2010. Vero cells, Shiga toxin protein synthesis inhibition reporter. 290,000 tested, 9.2% active; in the data active = inhibition mostly above about 28%, no sharp cut-off; inactive = mostly below about 43%; also: 0% is about no effect
Cycloheximide cs: Cycloheximide Counterscreen for Small Molecule Inhibitors of Shiga Toxin; cell reporter, cycloheximide protein synthesis inhibition counterscreen; max response, %; 300,000 tested, 12% active; AID 2314, 2010; in the data active = max response mostly above about 13%, no sharp cut-off; inactive = mostly below about 14%; also: read at 38.3 µM for the half of the compounds with a filed dose; 0% is about no effect
Giardia FBPA inh: qHTS Assay for Inhibitors of Fructose-1,6-bisphosphate Aldolase from Giardia Lamblia. A8B2U2. purified Giardia FBPA. Potency, µM (highest dose often 59.6 µM), for the others: at the highest dose activity, negative = inhibition, hits mostly inhibitors. 290,000 tested, 0.71% active; also: potency is read from the fitted curve at half-maximal effect; % is scaled to controls: 0 for no effect and ±100 for the full control effect; nearly all actives have a fitted effect of over 55% in size
Target sequence (A8B2U2 whole entry, looked up): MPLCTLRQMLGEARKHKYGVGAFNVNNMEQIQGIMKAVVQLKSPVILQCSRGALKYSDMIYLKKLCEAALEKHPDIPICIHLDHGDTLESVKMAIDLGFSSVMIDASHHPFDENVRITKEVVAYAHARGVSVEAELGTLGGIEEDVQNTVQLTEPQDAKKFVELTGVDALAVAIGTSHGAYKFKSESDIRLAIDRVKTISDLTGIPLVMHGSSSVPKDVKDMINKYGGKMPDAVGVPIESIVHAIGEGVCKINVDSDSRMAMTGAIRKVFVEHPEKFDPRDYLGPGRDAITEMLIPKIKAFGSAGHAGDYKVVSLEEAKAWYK
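Giardia FBPA (40 nM reagent) was preincubated 10 min at RT with compound (up to 57.5 uM final), then substrate plus GAPDH/TPI/NAD/arsenate coupling system with diaphorase/resazurin was added; resorufin fluorescence (525/598 nm) was read after 20 min.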
LmPK inh: qHTS Assay for Inhibitors of Leishmania Mexicana Pyruvate Kinase (LmPK); purified LmPK, Kinase-Glo ATP luminescence, 1 h; 290,000 tested, 0.37% active; Potency, µM (series often up to 57.5 µM), for the others: at the top dose activity change, negative = inhibition, actives largely listed as inhibitors; AID 1721, 2009; also: potency is read from the fitted curve at half-maximal effect; % is scaled to controls: 0 for no effect and ±100 for the full control effect
Target sequence (Q27686 whole entry, looked up): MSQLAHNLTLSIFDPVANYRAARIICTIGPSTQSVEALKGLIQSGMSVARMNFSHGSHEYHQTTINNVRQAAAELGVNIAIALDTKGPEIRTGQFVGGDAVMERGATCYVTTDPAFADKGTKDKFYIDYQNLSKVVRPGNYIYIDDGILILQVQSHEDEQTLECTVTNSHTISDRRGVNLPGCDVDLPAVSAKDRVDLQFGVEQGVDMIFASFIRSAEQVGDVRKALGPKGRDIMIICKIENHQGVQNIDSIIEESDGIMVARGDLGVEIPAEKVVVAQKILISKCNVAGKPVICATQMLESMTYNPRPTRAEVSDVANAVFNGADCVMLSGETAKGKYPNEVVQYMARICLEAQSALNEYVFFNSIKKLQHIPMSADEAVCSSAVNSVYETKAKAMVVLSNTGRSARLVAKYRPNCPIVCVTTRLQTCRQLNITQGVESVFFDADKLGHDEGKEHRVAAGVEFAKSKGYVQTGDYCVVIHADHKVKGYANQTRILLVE
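Pyruvate kinase activity monitored as ATP production (luciferase luminescence). Conditions: 0.1 nM enzyme, 0.5 mM PEP, 0.1 mM ADP, 1 h, RT; normalized against uninhibited and no-enzyme wells.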
Sm TGR inh: qHTS Assay for the Inhibitors of Schistosoma Mansoni Peroxiredoxins; Potency, µM (titrated, usually from 114 µM), without a hit: at the highest dose activity change, negative = inhibition, usual class: inhibitors; Schistosoma mansoni thioredoxin glutathione reductase (TGR), Q962Y6; purified TGR, DTNB reduction, TNB absorbance 405 nm; 360,000 tested, 3% active; also: potency is read from the fitted curve at half-maximal effect; % is scaled to controls: 0 for no effect and ±100 for the full control effect; nearly all actives have a fitted effect of over 60% in size
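TGR 20 nM + NADPH 100 uM (dispensed conc.), cpd preinc 15 min RT; start with NADPH (500 uM addition) then DTNB (15 mM addition). Kinetic TNB absorbance, 405 nm filter. Four-parameter Hill fit across titration.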
An asterisk follows results filed as active; ? = inconclusive; . = not tested or not shown; + = active, no number; [ ] = dose if it differs, or a comment. This excerpt belongs to a sample that is enriched for hits. Unless noted, calls follow the shape of the dose curve; as a rule, active = well fitted curve in the direction sought with a large enough effect; inconclusive = small, poorly fitted or top-dose-only effect, or another doubt; inactive = no such curve, though single readings can be large; an effect the other way counts as inactive or inconclusive.

SMILES | Tb PYK inh | Shiga inhibitor | Cycloheximide cs | Giardia FBPA inh | LmPK inh | Sm TGR inh
O=C(N/N=C/c1ccc(Br)s1)c1ccco1 | -2.0% | 91.4* | 54.9* | 2.8% | -4.1% | 1.1%
Cn1c(C(=O)N2CCCC(C(=O)O)C2)cc2sccc21 (stereo not drawn) | 1.1% | -10.9 | -5.9 | 7.5% | 9.3% | 18.2%
Cc1ccc(N(CC(=O)N2CCN(c3cccc(C)c3C)CC2)S(=O)(=O)c2c(C)nn(C)c2C)cc1 | 3.3% | . | . | . | . | -1.1%
CCN(CCn1cccn1)C(=O)c1ccc2nc(Cc3ccc(OC)cc3)oc2c1 | -6.4% | 56.0 | 23.1* | 13.6% | 2.6% | 9.4%
CCc1ccc(C(=O)COC(=O)c2ccc(Cl)nc2)cc1 | -10.0% | 65.2* | 41.5* | -1.4% | 4.9% | 5.7%
Cc1cccc(NC(=S)N=Nc2c(O)n(CN3CCOCC3)c3ccccc23)c1C | 4.0% | -7.4 | 1.0 | 4.4% | 6.7% | 8.2%
O=[N+]([O-])c1cc(S(=O)(=O)C(F)(F)F)ccc1NCC1CCCO1 (stereo not drawn) | -6.1% | 32.4* | 12.1 | 7.5% | 9.4% | 10.7%
Cc1cccc(C(=O)NCCc2ccccc2)c1 | -4.6% | 88.4* | 61.1* | -4.7% | 0.6% | 2.4%
Oc1ccccc1Nc1nc(NCc2ccco2)c2ccccc2n1 | 8.2% | 14.8 | -0.9 | -10.1% | 4.1% | -0.5%
c1ccc(NCc2nc3ccccc3n2CCOc2ccccc2)cc1 | -4.8% | + | 15.7* | 4.4% | 4.3% | -5.8%
Cc1cc(C(=O)NCCc2ccccc2)ccc1[N+](=O)[O-] | 0.1% | 54.0* | 54.7* | 0.7% | 9.9% | -21.0%
COc1cccc(NCc2cccn2-c2nnc(N3CCC(C)CC3)s2)c1 | -0.3% | . | . | . | . | -21.3%
CC(N)Cc1c[nH]c2ccc(O)cc12 (stereo not drawn) | -2.4% | . | . | 3.97µM* | . | .
Cc1c(O)ccc(/C=N/Nc2ncccc2[N+](=O)[O-])c1O | -13.3% | 140.9* | 31.9* | 15.9% | -4.8% | -22.3%
CCn1cc(/C=C(\NC(=O)c2ccc(OC)c(OC)c2)C(=O)NCCCn2ccnc2)c2ccccc21 | 0.8% | . | . | . | . | -5.2%
O=C(NCCc1ccc(F)cc1)C1CCCCC1 | 1.7% | 41.5 | 23.6* | 2.3% | -3.5% | -14.5%
Cc1cc(C(=O)CSc2nnc(-c3ccc(F)cc3)o2)c(C)n1CC1COc2ccccc2O1 (stereo not drawn) | -10.7% | 2.4 | -4.5 | -6.4% | 2.4% | 4.0%
CN(Cc1ccco1)C(=O)C1CCN(c2nnc(-n3cccc3)s2)CC1 | -3.7% | 21.1 | -3.8 | 1.7% | -1.4% | -11.9%
CSc1ncc(C(=O)NCc2ccc(Cl)cc2)c(C(F)(F)F)n1 | -2.3% | . | . | . | . | 2.1%
O=C(Nc1cccnc1)c1ccc(Oc2ccccc2)cc1 | 3.4% | 37.7* | 33.6* | -16.2% | ? | 5.0%
Cc1cccc(NC(=O)C(=O)N/N=C/c2ccncc2)c1 | -1.6% | 8.7 | 1.0 | 0.5% | -2.9% | -4.0%
O=C(Oc1c(Cl)cc(Cl)c2ccccc12)N1CCCCC1 | -10.3% | 34.5 | 13.8 | 2.6% | 0.9% | 4.1%
Cc1ccc(CS(=O)(=O)CCC(=O)N2CCC3(CC2)OCCO3)cc1 | -6.9% | -3.6 | -1.4 | 1.7% | -3.5% | -27.9%
COc1ccc(NC(=O)NCCCN2CCc3ccccc3C2)cc1 | -4.0% | 9.7 | -1.9 | ? | 0.8% | -1.8%
O=c1c2ccccc2n(Cc2ccccc2F)c(=O)n1-c1cccc(F)c1 | 8.1% | . | . | . | . | 19.1%
SMILES | Tb PYK inh | Shiga inhibitor | Cycloheximide cs | Giardia FBPA inh | LmPK inh | Sm TGR inh
COc1cccc(/C=N/NC(=O)c2cccc(N3CCCC3=O)c2)c1 | -3.3% | 106.7* | 32.5* | -0.1% | -9.3% | -0.1%
O=[N+]([O-])c1cccnc1N/N=C/c1ccccc1O | -26.8% | 78.1* | 42.6* | 0.3% | 14.1µM* | -3.1%
CCCCC(CCC(=O)O)(C(=O)OCC)c1csc(Nc2ccc(OCC)cc2)n1 (stereo not drawn) | -8.5% | 19.3 | 1.0 | 2.1% | 1.2% | 50.1µM*
COc1cc(/C=C/c2ccc3cccc(OC)c3n2)c(OC(C)=O)c([N+](=O)[O-])c1 | 1.6% | -1.9 | -2.7 | -4.1% | -0.5% | -1.6%
N/C(=N\OC(=O)c1cccs1)c1cccnc1 | 1.4% | 42.8* | 39.9* | 2.6% | -18.9% | 6.9%
CN(C(=O)c1cc2sccc2n1C)C1CCCCC1 | 12.0% | 99.1* | 42.3* | -3.3% | 1.1% | -7.2%
N#Cc1cc2c(N)c(C(=O)Nc3ccccc3)sc2nc1N | . | 90.2* | 36.4* | ? | 2.7% | -1.9%
CC(C)CCN=CC1=C(O)CC(c2ccccc2)CC1=O (stereo not drawn) | 0.4% | 52.6 | 28.9* | 2.5% | -13.2% | 1.6%
Clc1ccccc1CN1CCC(Cc2ccccc2)CC1 | 24.9% | 8.6 | 4.5 | -22.1% | -2.5% | 6.3%
O=C(NC(=S)Nc1ccccc1CO)C1CCCCC1 | -3.1% | . | . | . | . | .
Oc1ccc(CN2CCCCC2)c2cccnc12 | 1.3% | 0.6 | -3.2 | ? | 2.3% | 0.0%
CCSc1ccc(/C(N)=N/OC(=O)c2cccs2)cn1 | -6.7% | 88.4* | 45.6* | . | -2.0% | 2.1%
Cc1ccc2cc(C)c3nnc(SCC(=O)Nc4nc5c(s4)CCCC5)n3c2c1C | -9.4% | 19.6 | 11.9* | 2.7% | -3.0% | 1.4%
COc1ccc(Cc2nc3ccc(C(=O)NCCn4cccn4)cc3o2)cc1 | -11.7% | 5.4 | 2.1 | 1.0% | 7.9% | -24.5%
COc1ccc(C(C)(O)c2nc(-c3ccccc3OC)cs2)cc1 (stereo not drawn) | -1.2% | . | . | . | . | .
COc1cc(OC)c(NC(=O)C2=C(C)C(=O)OC23CCN(C(C)=O)CC3)cc1Cl | 2.9%[15.4 µM] | . | . | . | . | -1.8%
O=C(NCc1ccco1)C1CCN(c2nnc(-n3cccc3)s2)CC1 | -5.7% | 16.3 | 15.6* | 7.7% | 2.5% | -2.7%
CN1/C(=C\C=O)C(C)(C)c2ccccc21 | -1.8% | -2.2 | -2.3 | -3.7% | 5.2% | 21.2%
c1ccc(OCc2nn3c(-c4ccncc4)nnc3s2)cc1 | -6.3% | -10.7 | 10.3 | 10.8% | -4.3% | 4.6%
COc1cc(O)ccc1C(C)=O | . | . | . | -2.3% | . | .
COc1cc(Br)cc(/C=C/c2ccc3cccc(O)c3n2)c1O | 0.1% | 74.5* | 32.1* | 8.7% | 4.3% | -30.4%
Cn1c(C(=O)NC2CCCCC2)cc2sccc21 | 1.2% | 50.5 | 28.7* | -7.0% | 0.3% | -25.0%
CCOC(=O)Cc1csc(NC(=O)Nc2ccc(F)cc2)n1 | -0.6% | 14.0 | 11.7* | -0.8% | -1.0% | 10.8%
